Source: PubChem BioAssay (NCATS)
Where “and” joins values, the source holds several entries; their conditions need not be identical. Equal values may be shown once. Records with an inconclusive call do not appear. Calls of active or inactive are those of the source. Unless noted, calls come from the whole dose curve; as a rule, active = well fitted curve in the direction sought with a large enough effect; inconclusive = small, poorly fitted or top-dose-only effect, or another doubt; inactive = no such curve, though single readings can be large; an effect the other way counts as inactive or inconclusive.

What was measured:
[1] = S16 Schwann cell PMP22 intronic element firefly luciferase assay (AID 624032); note: nearly all actives have a fitted effect of over 30% in size; note: potency is the fitted concentration of half-maximal effect
In short: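 Rat S16 Schwann cells stably carrying firefly luciferase driven by a PMP22 intronic element, in 10% FBS, treated 24 h at 37 C. ONE-Glo luminescence normalized to PTC124 control and DMSO (0%); curves classed by r2, magnitude and activity.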

[2] = tested on: AS120; experiment: qHTS profiling for inhibitors of Plasmodium falciparum proliferation (AID 504749);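 note: 0% = DMSO vehicle and full inhibition = artemisinin control; nearly all actives have a fitted effect of over 60% in size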; conditions: P. falciparum in erythrocytes, SYBR Green DNA, 72 h; series mostly up to 28.7 µM
In short: (§1)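 P. falciparum-infected erythrocytes (0.3% parasitemia, 2.5% hematocrit) incubated with compound 72 h at 37 C, 5% CO2. Parasite DNA detected by SYBR Green after lysis, overnight at room temperature; normalised to 0.29 uM artemisinin and DMSO.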

[3] = tested on: ATS189; experiment: as above; conditions: P. falciparum in erythrocytes, SYBR Green DNA, 72 h; series mostly up to 28.7 µM
In short: as §1

[4] = tested on: PC49; experiment: as above; conditions: P. falciparum in erythrocytes, SYBR Green DNA, 72 h; series mostly up to 28.7 µM
In short: as §1

[5] = Cell Viability - BJ (AID 421; calls by dose curve;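 note: potency is the fitted concentration of half-maximal effect; cells exposed to compound for 40 hours at 37 °C before readout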); conditions: BJ fibroblast viability, qHTS
In short: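 Quantitative HTS: ATP depletion in BJ cells after 40 hr compound exposure in complete culture medium, detected with CellTiter-Glo; AC50 from standard Hill fits.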

[6] = Cell Viability - MRC5 (AID 434; calls by dose curve;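 note: potency is the fitted concentration of half-maximal effect; potency reflects cytotoxicity seen as loss of intracellular ATP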); conditions: MRC5 lung fibroblast viability, qHTS
In short: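 MRC5 normal human lung fibroblasts, 1500 cells/well, exposed to compound for 40 hr at 37 C. Cellular ATP was read by CellTiter-Glo luminescence; data normalized to DMSO and 100 uM tamoxifen, with AC50 from Hill fits.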

[7] = Cell Viability - SK-N-SH (AID 435; calls by dose curve;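 note: potency is the fitted concentration of half-maximal effect; compound exposure lasted 40 h at 37 °C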); conditions: SK-N-SH neuroblastoma cell viability qHTS
In short: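 Cells seeded at 1500 per well and incubated 5 hr at 37 °C. Compound added, then 40 hr at 37 °C. CellTiter-Glo added, 20 min at room temperature, luminescence read.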

[8] = Cell Viability - N2a (AID 540); conditions: N2a mouse neuroblastoma cell viability; at 92.2 µM (top of the series);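 note: plate controls were DMSO alone for no effect and tamoxifen control for full effect; nearly all actives have a fitted effect of over 45% in size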
In short: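 Mouse neuroblastoma N2a cells, 1500/well, exposed to compounds 40 h at 37 °C in complete medium. Viability measured as cellular ATP by CellTiter-Glo luminescence; AC50 from Hill fits of concentration-response.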

[9] = MultiTox-Fluor Cytotoxicity Assay - LYMP1-003 - Dead Cells (AID 961); note: nearly all actives have a fitted effect of over 70% in size; note: potency is the fitted concentration of half-maximal effect
In short: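 Acute toxicity is scored as increased dead-cell protease activity in human lymphoblastoid LYMP1-003 cells after 16 h compound exposure in complete culture medium. Activity is normalized to DMSO basal and 15 uM tetraoctylammonium bromide as full response.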

[10] = Cell Viability - LYMP2-003 (AID 965);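 note: cells exposed to compounds for 24 h before reading; nearly all actives have a fitted effect of over 50% in size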; note: potency is the fitted concentration of half-maximal effect;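 for activity change, negative = cytotoxicity: 0% = DMSO only and full effect = 92 µM tetraoctylammonium bromide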
In short: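 Acute cytotoxicity is scored as a concentration-dependent drop in intracellular ATP, measured by luciferase luminescence in human lymphoblastoid cells treated for 24 hours at 37 C. AC50 values derive from Hill-equation modelling.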

[11] = Cell Viability - LYMP2-009 (AID 968);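 note: cells exposed to compound for 24 h at 37 °C; nearly all actives have a fitted effect of over 55% in size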; note: potency is the fitted concentration of half-maximal effect
[12] = Cell Viability - LYMP2-019 (AID 973);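 note: cells exposed to compound for 24 h at 37 °C; nearly all actives have a fitted effect of over 55% in size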; note: potency is the fitted concentration of half-maximal effect;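 for activity change, negative = cytotoxicity: 0% = DMSO alone and full effect = 92 µM tetraoctylammonium bromide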
In short: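 Human lymphoblastoid LYMP2-019 cells (2500/well) preincubated 5 h at 37 C, then treated 24 h at 37 C in complete medium. Viability by CellTiter-Glo ATP luminescence after 30 min at room temperature; AC50 from Hill fits.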

[13] = Cell Viability - LYMP2-007 (AID 979);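 note: cells exposed to compound for 24 h before reading; nearly all actives have a fitted effect of over 60% in size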; note: potency is the fitted concentration of half-maximal effect;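 for activity change, negative = cytotoxicity: 0% = DMSO only and the negative end = 92 µM tetraoctylammonium bromide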
In short: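 Human lymphoblastoid LYMP2-007 cells (2500/well) preincubated 5 h at 37 C, then treated 24 h at 37 C in complete medium. Viability by CellTiter-Glo ATP luminescence after 30 min at room temperature; AC50 from Hill fits.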

[14] = biological target: Thyroid hormone receptor beta (Homo sapiens) (UniProt P10828); experiment: qHTS assay for small molecule agonists of thyroid hormone receptor beta signaling (AID 588545; calls by dose curve)
In short: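 Cells (2500/well) were seeded, incubated 4 hrs at 37 C, dosed with a compound series, incubated 18 hrs, loaded with CCF4 dye for 2 hrs at RT, then read for fluorescence. Data were scaled between DMSO (0%) and 10 nM T3 (100%).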

[15] = qHTS assay for small molecule antagonists of retinoid X receptor alpha signaling (AID 588546); conditions: HEK293T RXRa-UAS-bla, beta-lactamase ratio, antagonist mode; measured here: W530 green channel, cytotoxicity proxy;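 note: cells stimulated with 9-cis-retinoic acid as agonist; % is set by controls: 0 for no effect and ±100 for the full control effect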
In short: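 Beta-lactamase reporter inhibition, read as CCF4 fluorescence ratio (ex 405, em 460/530 nm) after 2 h at RT. HEK293T UAS-bla cells, 2500/well, were stimulated with 9-cis-RA at 500 or 100 nM final alongside test compound for 18 h at 37 C.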

[16] = qHTS assay for small molecule activators of the p53 signaling pathway (AID 651743; active = well fitted activation curve with a large enough effect in the signal ratio, not every such curve was filed as active; the % refers to the signal ratio; note: % of control where 0% means no effect); conditions: HCT-116 p53RE-bla, beta-lactamase FRET ratio, 16 h; activation: stronger effect = higher value
In short: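 p53RE-bla HCT-116 cells carrying a beta-lactamase reporter under p53 response elements were exposed to compounds for 16 hours at 37 C. Reporter activity read as fluorescence after 2 hours at room temperature with LiveBLAzer B/G FRET substrate.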

[17] = qHTS assay for small molecule activators of the nuclear factor-kappa B (NF-kB) signaling pathway (AID 651749; active = well fitted activation curve with a large enough effect in the signal ratio; the % refers to the signal ratio; note: % of control where 0% means no effect); conditions: NF-kB-bla ME-180 cells, beta-lactamase FRET ratio, 16 h; activation: stronger effect = higher value
In short: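 NF-kB-bla ME-180 cells carrying a beta-lactamase reporter under an NF-kB response element, 2,000 cells/well, exposed to compound for 16 hr at 37C; FRET-based beta-lactamase fluorescence read-out of pathway activation.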

[18] = biological target: Peroxisome proliferator-activated receptor alpha (Homo sapiens) (UniProt Q07869); experiment: qHTS assay for small molecule agonists of the peroxisome proliferator-activated receptor alpha (PPARalpha) signaling pathway (AID 651778); conditions: PathHunter PPARalpha complementation, chemiluminescence, 6 h; stronger effect = higher value; note: % of control where 0% means no effect
In short: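 Enzyme-fragment complementation assay in which ligand-bound PPARalpha translocates and forms an active enzyme that generates chemiluminescence. Cells were plated overnight, exposed to compound for 6 hr at 37 C, and then given detection reagent for 60 min at room temperature.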

[19] = qHTS assay for small molecule agonists of the antioxidant response element (ARE) signaling pathway measured by Nrf2-dependant transcriptional activity (AID 720636; active = well fitted curve in the direction sought with a large enough effect in the repeat runs; an effect the other way counts as inactive or inconclusive; note: % of control where 0% means no effect)
In short: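 Quantitative HTS format in HepG2 cells stably expressing an ARE-luciferase reporter; 16 hr compound treatment at 37 C, luciferase signal detected with ONE-Glo.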

[20] = qHTS assay for environmental chemicals that activate the Aryl hydrocarbon Receptor (AhR) signaling pathway (AID 651777); conditions: 1A2-DRE human hepatoma cells, luciferase, 24 h; activation: stronger effect = higher value; note: % of control where 0% means no effect; nearly all actives have a fitted effect of over 15% in size
In short: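 Quantitative HTS in stably transfected human liver-derived cells whose luciferase gene sits downstream of the CYP1A2 promoter and dioxin response element. After 24 hr exposure at 37 C, One-Glo luminescence was measured.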

Peroxisome proliferator-activated receptor alpha (Homo sapiens), sequence (Q07869 whole entry, looked up, the tested form may be a part): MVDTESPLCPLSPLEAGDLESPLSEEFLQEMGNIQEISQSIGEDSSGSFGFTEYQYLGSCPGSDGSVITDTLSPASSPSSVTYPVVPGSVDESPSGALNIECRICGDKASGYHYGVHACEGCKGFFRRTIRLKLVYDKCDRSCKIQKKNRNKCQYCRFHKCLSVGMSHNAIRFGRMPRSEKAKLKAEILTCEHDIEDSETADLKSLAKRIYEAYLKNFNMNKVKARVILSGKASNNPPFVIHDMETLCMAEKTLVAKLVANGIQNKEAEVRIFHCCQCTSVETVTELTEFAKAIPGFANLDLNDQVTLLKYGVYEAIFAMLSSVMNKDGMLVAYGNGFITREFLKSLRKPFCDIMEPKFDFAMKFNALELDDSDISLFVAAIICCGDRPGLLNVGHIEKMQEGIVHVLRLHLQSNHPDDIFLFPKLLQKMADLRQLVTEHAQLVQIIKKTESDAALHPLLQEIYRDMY
Thyroid hormone receptor beta (Homo sapiens), sequence (P10828 whole entry, looked up): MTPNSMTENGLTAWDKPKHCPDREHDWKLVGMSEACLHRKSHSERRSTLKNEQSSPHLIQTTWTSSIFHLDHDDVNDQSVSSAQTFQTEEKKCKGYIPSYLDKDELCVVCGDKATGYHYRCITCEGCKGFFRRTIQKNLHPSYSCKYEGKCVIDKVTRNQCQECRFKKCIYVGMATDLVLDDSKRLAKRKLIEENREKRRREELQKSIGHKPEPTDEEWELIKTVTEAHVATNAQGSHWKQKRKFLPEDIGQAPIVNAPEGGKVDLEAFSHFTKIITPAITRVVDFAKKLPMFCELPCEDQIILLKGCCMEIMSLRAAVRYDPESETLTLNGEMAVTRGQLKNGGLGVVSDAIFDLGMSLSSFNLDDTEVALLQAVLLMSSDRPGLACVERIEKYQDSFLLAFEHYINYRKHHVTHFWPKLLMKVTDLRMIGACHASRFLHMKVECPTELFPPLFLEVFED

C[C@@]12CC[C@H]3[C@@H](CC[C@@H]4C[C@H]5S[C@H]5C[C@]43C)[C@H]1CC[C@H]2O
inactive: Potency [2] | Potency [3] | Potency [4]
active: Potency [1] 7.75 µM

C[N+]1([O-])[C@@H]2CC(OC(=O)[C@@H](CO)c3ccccc3)C[C@@H]1[C@H]1O[C@H]12 (stereo not given in full)
inactive: Potency [1] | Potency [2] | Potency [3] | Potency [4]

C/C=C/c1ccc2c(c1)OCO2
inactive: Potency [5] > 92 µM | Potency [6] > 92 µM | Potency [7] > 92 µM | activity change, negative = cytotoxicity [8] -2.31% | Potency [9] | Potency [10] | Potency [11] | Potency [12] | Potency [13] | outcome [14] | activation [16] -2.48% | activation [17] -1.42% | max response [18] -6.18% | outcome [19]
-8.06%: max response [15]

CC(C)c1c(CN(C)[C@@H](C)Cc2ccccc2)n(C)n(-c2ccccc2)c1=O
inactive: Potency [1] | Potency [2] | Potency [3] | Potency [4]

ClC1=C(Cl)C2(Cl)C3C(Cl)C=CC3C1(Cl)C2(Cl)Cl (stereo not given)
inactive: Potency [6] > 92 µM | Potency [11] | Potency [12] | outcome [14] | activation [16] 1.8% | activation [17] 1.89% | activation [20] -0.719% | max response [18] 4.41% | outcome [19]
-16.9%: max response [15]
active: Potency [9] 39.8 µM | Potency [10] 39.8 µM

CCc1cccc(CC)c1N(COC)C(=O)CCl
inactive: Potency [7] > 92 µM | activity change, negative = cytotoxicity [8] -5.69% | Potency [9] | outcome [14] | activation [17] -1.33% and -2.4% | activation [20] -1.54% and -2.21% | max response [18] -2.24% and -0.952%
active: Potency [11] 50.1 µM | Potency [12] 50.1 µM
18.2%: max response [15]

C[C@H]1CN(C2CCC(C#N)(c3ccc(F)cc3)CC2)CC[C@@]1(C(=O)O)c1ccccc1 (stereo not given in full)
inactive: Potency [1] | Potency [2] | Potency [3] | Potency [4]

O=S1OCC2C(CO1)C1(Cl)C(Cl)=C(Cl)C2(Cl)C1(Cl)Cl (stereo not given)
1.46%: max response [15]
active: activity change, negative = cytotoxicity [8] -80.3%
inactive: Potency [5] > 92 µM | Potency [6] > 92 µM | Potency [7] > 92 µM | Potency [11] | Potency [12] | Potency [13] | outcome [14] | activation [16] -4.01% | activation [17] 1.74% | activation [20] -0.06% | outcome [19]

CC(=O)O[C@H]1CC[C@@]2(C)C(=CC[C@@H]3[C@H]2CC[C@]2(C)C(=O)CC[C@H]32)C1
inactive: Potency [1] | Potency [2] | Potency [3] | Potency [4]

C[C@H](N)[C@@H](O)c1ccccc1
inactive: Potency [1] | Potency [2] | Potency [3] | Potency [4]

COc1ccc2c(c1OC)CN1CCc3cc4c(cc3[C@H]1C2)OCO4
inactive: Potency [1]

ClC1=C(Cl)C2(Cl)C3C4C=CC(C4)C3C1(Cl)C2(Cl)Cl (stereo not given)
-0.359%: max response [15]
inactive: Potency [5] > 92 µM | Potency [6] > 92 µM | Potency [7] > 92 µM | Potency [11] | Potency [13] | outcome [14] | activation [16] 0.0105% | activation [20] 0.192% | outcome [19]
active: Potency [9] 39.8 µM | Potency [10] 31.6 µM

C#CCN(C)[C@@H](C)Cc1ccccc1
inactive: Potency [1] | Potency [2] | Potency [3] | Potency [4]

CCOCN(C(=O)CCl)c1c(C)cccc1CC
inactive: activity change, negative = cytotoxicity [8] 4.55% | outcome [14] | activation [16] -6.37% and -3.12% | activation [17] -2.07% and -2.02% | activation [20] -0.995% and 0.961% | max response [18] -0.344% and -1.51%
active: Potency [5] 22.8 µM | Potency [10] 50.1 µM | Potency [13] 50.1 µM
